Columns and labels:
Experiment in all cases: DAPPL (digital affinity profiling via proximity ligation, sequencing); 10 mM Tris-HCl pH 7.5, 50 mM NaCl, 1 mM DTT, 4% glycerol, room temperature, 30 min; GST-TFs on glutathione beads, 16-mer random dsDNA library, 0.1% formaldehyde crosslink after washing; high values mean tight binding
FEV = molecular target: T1, FEV (Homo sapiens, UniProt Q99581 1-238); conditions: protein: recombinant; tags: N-terminal GST; dsDNA, one strand shown
T1 sequence: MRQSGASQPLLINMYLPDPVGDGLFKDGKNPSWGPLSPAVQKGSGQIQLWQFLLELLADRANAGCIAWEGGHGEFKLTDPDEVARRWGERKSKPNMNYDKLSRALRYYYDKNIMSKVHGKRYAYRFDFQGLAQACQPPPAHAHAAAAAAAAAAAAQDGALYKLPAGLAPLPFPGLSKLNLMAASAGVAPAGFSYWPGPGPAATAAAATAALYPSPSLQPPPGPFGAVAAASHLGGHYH
How it was run: (§1)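 Binding signal is each hexamer's read frequency for a factor divided by its frequency in the tag-only sample. The factors were GST-fused human transcription factors from yeast, captured on glutathione beads, DNA-barcoded and pooled with that sample. Pools were incubated with 200 nmole of a random double-stranded 16-mer DNA library in Tris/NaCl/DTT/glycerol buffer at room temperature for 30 min, then washed, crosslinked with 0.1% formaldehyde, proximity-ligated with BsaI/T4 ligase (1 h, 37 °C), PCR-amplified and sequenced on an Illumina NextSeq500.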

ETV5 = ETV5 (Homo sapiens, UniProt P41161 1-510); conditions: protein: recombinant; tags: N-terminal GST; dsDNA, one strand shown
How it was run: as §1

HSF1 = HSF1 (Homo sapiens, UniProt Q00613 1-529); conditions: protein: recombinant; tags: N-terminal GST; chain copies: 3; dsDNA, one strand shown
How it was run: as §1

SPIC = molecular target: T2, SPIC (Homo sapiens, UniProt Q8N5J4 1-248); conditions: protein: recombinant; tags: N-terminal GST; dsDNA, one strand shown
T2 sequence: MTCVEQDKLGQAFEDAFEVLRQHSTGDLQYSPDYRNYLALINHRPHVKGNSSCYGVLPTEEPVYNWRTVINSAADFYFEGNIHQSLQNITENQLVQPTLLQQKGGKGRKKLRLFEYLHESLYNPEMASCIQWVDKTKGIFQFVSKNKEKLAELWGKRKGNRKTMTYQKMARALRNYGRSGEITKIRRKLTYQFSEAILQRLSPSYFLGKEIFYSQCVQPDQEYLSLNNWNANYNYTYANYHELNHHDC
How it was run: as §1

ELF4 = ELF4 (Homo sapiens, UniProt Q99607 1-663); conditions: protein: recombinant; tags: N-terminal GST; dsDNA, one strand shown
How it was run: as §1

ELK4 = molecular target: T3, ELK4 (Homo sapiens, UniProt P28324-2 1-405); conditions: protein: recombinant; tags: N-terminal GST; dsDNA, one strand shown
T3 sequence: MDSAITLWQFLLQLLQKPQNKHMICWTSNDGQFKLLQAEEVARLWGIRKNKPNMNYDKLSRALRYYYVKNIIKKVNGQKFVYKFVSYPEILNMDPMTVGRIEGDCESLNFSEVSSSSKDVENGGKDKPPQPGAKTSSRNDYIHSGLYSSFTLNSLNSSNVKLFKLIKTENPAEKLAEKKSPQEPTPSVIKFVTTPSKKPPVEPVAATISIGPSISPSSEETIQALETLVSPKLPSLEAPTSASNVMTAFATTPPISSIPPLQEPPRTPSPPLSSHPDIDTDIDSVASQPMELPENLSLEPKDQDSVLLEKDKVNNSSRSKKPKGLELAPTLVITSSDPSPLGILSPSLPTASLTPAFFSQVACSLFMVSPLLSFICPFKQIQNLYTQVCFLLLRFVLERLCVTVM
How it was run: as §1

ETV2 = molecular target: T4, ETV2 (Homo sapiens, UniProt O00321 1-342); conditions: protein: recombinant; tags: N-terminal GST; dsDNA, one strand shown
T4 sequence: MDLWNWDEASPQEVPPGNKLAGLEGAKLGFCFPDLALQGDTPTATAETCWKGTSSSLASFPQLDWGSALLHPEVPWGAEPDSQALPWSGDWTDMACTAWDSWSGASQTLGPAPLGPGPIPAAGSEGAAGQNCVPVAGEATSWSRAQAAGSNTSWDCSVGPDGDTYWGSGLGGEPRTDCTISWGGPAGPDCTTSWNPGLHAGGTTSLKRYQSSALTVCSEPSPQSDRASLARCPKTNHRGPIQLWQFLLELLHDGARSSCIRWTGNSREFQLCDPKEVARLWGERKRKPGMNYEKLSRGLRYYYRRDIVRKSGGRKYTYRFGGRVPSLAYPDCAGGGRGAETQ
How it was run: as §1

ELF3 = molecular target: T5, ELF3 (Homo sapiens, UniProt P78545 1-371); conditions: protein: recombinant; tags: N-terminal GST; dsDNA, one strand shown
T5 sequence: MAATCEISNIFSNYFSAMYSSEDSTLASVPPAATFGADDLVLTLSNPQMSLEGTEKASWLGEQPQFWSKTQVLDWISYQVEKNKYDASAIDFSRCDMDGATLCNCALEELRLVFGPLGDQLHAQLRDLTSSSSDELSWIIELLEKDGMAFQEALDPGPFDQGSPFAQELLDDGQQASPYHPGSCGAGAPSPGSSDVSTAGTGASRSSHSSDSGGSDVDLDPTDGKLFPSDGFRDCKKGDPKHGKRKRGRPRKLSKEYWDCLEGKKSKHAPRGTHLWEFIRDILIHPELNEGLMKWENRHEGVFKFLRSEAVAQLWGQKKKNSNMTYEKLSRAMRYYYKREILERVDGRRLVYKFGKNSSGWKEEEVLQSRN
How it was run: as §1

CRX = CRX (Homo sapiens, UniProt O43186 1-299); conditions: protein: recombinant; tags: N-terminal GST; dsDNA, one strand shown
How it was run: as §1

Chain of ETV5 (P41161 whole entry): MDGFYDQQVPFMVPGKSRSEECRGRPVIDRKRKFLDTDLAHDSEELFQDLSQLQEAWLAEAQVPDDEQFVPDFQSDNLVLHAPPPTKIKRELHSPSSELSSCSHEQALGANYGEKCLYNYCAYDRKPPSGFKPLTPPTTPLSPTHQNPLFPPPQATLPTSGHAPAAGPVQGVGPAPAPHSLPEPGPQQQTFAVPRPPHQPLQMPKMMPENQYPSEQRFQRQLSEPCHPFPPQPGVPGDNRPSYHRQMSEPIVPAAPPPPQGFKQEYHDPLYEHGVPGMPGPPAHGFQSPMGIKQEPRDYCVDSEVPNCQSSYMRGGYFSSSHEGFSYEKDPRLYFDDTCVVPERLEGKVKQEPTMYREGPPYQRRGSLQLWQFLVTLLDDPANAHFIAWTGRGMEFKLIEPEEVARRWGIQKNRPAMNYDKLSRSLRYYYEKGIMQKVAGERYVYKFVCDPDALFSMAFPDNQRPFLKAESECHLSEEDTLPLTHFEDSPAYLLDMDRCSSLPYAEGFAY
Chain of CRX (O43186 whole entry): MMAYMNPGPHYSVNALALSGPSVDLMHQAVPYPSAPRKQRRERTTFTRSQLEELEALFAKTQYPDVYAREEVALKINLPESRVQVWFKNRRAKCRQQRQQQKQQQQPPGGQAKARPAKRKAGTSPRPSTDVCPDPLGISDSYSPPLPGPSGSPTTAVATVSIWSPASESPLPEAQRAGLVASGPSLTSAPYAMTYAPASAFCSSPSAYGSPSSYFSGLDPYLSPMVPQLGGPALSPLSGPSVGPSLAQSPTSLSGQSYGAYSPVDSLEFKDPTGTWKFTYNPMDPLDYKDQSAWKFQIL
Chain of ELF4 (Q99607 whole entry): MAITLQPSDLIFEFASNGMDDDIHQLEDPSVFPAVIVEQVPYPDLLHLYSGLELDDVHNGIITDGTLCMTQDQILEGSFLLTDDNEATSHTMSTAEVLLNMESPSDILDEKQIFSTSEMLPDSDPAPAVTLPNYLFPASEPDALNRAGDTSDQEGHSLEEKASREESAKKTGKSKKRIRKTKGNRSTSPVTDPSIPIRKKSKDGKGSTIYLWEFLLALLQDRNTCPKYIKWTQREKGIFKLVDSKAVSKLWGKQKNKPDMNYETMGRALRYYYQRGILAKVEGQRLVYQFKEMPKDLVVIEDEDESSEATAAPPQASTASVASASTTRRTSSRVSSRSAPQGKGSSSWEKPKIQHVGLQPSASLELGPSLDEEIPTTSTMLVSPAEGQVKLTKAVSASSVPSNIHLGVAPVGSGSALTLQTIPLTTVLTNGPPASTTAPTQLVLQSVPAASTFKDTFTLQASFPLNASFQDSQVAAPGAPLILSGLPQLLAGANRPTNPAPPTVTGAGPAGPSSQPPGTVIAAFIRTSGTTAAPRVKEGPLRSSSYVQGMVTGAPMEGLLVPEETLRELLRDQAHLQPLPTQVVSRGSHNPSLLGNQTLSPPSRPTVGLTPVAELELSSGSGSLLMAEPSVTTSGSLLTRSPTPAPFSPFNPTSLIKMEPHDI
Chain of HSF1 (Q00613 whole entry): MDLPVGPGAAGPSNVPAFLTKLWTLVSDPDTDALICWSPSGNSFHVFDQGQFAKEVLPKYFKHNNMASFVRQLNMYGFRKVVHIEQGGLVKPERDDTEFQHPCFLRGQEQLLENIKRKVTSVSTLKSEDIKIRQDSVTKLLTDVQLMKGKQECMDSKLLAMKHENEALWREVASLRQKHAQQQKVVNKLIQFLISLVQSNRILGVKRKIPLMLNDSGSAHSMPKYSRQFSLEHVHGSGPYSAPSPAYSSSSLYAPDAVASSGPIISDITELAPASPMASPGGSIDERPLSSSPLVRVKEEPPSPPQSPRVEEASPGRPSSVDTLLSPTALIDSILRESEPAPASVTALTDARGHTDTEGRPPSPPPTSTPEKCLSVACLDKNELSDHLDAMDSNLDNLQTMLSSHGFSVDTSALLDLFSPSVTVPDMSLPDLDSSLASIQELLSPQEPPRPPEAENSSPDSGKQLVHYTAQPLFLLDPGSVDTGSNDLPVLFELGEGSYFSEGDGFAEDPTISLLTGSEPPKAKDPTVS

Sequence: AATTCA
- binding signal (FEV): 1.24 fold enrichment (6-mer frequency, TF over GST control)
- binding signal (ETV5): 1.34 fold enrichment (6-mer frequency, TF over GST control)
- binding signal (HSF1): 1.34 fold enrichment (6-mer frequency, TF over GST control)
- binding signal (SPIC): 1.32 fold enrichment (6-mer frequency, TF over GST control)
- binding signal (ELF4): 1.33 fold enrichment (6-mer frequency, TF over GST control)
- binding signal (ELK4): 1.26 fold enrichment (6-mer frequency, TF over GST control)
- binding signal (ETV2): 1.36 fold enrichment (6-mer frequency, TF over GST control)
- binding signal (ELF3): 1.35 fold enrichment (6-mer frequency, TF over GST control)
- binding signal (CRX): 1.39 fold enrichment (6-mer frequency, TF over GST control)
